According to PubChem BioAssay (NCATS):
Inconclusive results are not listed. The source made the active and inactive calls. Unless noted, calls come from the whole dose curve; as a rule, active = well fitted curve in the direction sought with a large enough effect; inconclusive = small, poorly fitted or top-dose-only effect, or another doubt; inactive = no such curve, though single readings can be large; an effect the other way counts as inactive or inconclusive.

Experiments:
[1] = molecular target: Vitamin D3 receptor (Homo sapiens) (UniProt P11473); test: qHTS assay for small molecule antagonists of vitamin D receptor signaling (AID 588541; calls by dose curve;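 note: receptor activated by calcitriol during compound treatment; series mostly up to about 77 µM; % is set by controls: 0 for no effect and ±100 for the full control effect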)
Sequence of Vitamin D3 receptor (Homo sapiens) (P11473 whole entry, looked up): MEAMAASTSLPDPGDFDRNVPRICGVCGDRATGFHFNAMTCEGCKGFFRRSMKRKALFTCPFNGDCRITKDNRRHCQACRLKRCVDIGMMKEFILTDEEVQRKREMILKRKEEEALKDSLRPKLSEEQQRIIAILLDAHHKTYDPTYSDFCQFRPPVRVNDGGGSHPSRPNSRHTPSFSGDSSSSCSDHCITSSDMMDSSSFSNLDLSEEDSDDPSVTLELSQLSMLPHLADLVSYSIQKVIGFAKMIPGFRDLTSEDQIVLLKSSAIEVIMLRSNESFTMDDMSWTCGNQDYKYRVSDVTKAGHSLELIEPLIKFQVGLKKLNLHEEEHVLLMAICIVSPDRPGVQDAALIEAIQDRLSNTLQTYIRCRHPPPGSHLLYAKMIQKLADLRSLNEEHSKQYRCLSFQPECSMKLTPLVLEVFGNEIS
In short: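 Antagonist-mode beta-lactamase reporter assay: HEK293T VDR-UAS-bla cells were exposed to titrated compound alongside 1-alpha,25-dihydroxyvitamin D3 at 3 nM final for 16 h. Values were normalized to the 50 nM agonist control and DMSO basal, with IC50 and efficacy from Hill equation fits.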

[2] = molecular target: Vitamin D3 receptor (Homo sapiens) (UniProt P11473); test: qHTS assay for small molecule agonists of vitamin D receptor signaling (AID 588543; calls by dose curve;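 note: 0% = DMSO basal and 100% = reference agonist control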)
In short: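 qHTS in agonist mode: compound titrations stimulate a VDR-driven β-lactamase reporter in HEK293T cells over 16 h at 37 °C. Response normalized to 50 nM 1α,25-dihydroxyvitamin D3 = 100%, DMSO = 0%; Hill fitting gives EC50 and maximal response.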

[3] = molecular target: Thyroid hormone receptor beta (Homo sapiens) (UniProt P10828); test: qHTS assay for small molecule agonists of thyroid hormone receptor beta signaling (AID 588545; calls by dose curve; note: potency is the fitted concentration of half-maximal effect;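 for activation: 0% = DMSO only and 100% = 10 nM T3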)
Sequence of Thyroid hormone receptor beta (Homo sapiens) (P10828 whole entry, looked up): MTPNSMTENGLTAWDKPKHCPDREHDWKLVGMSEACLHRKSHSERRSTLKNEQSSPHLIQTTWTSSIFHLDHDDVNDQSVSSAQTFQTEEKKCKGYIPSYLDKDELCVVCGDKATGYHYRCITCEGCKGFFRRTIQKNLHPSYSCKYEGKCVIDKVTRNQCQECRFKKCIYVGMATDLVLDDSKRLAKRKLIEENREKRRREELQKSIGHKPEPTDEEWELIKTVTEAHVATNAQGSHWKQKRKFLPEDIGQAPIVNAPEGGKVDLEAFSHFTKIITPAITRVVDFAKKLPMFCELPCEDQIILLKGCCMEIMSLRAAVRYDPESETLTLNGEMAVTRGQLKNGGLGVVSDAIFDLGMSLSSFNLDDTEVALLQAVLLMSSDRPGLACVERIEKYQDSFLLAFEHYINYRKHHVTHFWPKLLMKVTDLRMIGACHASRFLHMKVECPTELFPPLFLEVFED
In short: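 Compounds were tested as agonists in TR-UAS-bla-GripTite HEK 293 cells. After 18 hrs at 37 C, CCF4 substrate was added and fluorescence read after 2 hrs at room temperature.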

[4] = qHTS assay for small molecule agonists of the antioxidant response element (ARE) signaling pathway (AID 651741; active = well fitted activation curve with a large enough effect in the signal ratio; the % refers to the signal ratio; note: potency is the fitted concentration of half-maximal effect; for activation: % of control where 0% means no effect)
In short: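 Agonist activity is measured as ARE-driven beta-lactamase expression in a stable HepG2 reporter line, using 16 h compound treatment at 37 C and a FRET substrate fluorescence readout after 2 h.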

[5] = qHTS assay for small molecule activators of the p53 signaling pathway (AID 651743; active = well fitted activation curve with a large enough effect in the signal ratio, not every such curve was filed as active; the % refers to the signal ratio; note: potency is the fitted concentration of half-maximal effect; for activation: series mostly up to about 92 µM; % of control where 0% means no effect); conditions: HCT-116 p53RE-bla, beta-lactamase FRET ratio, 16 h; activation: stronger effect = higher value
In short: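 A beta-lactamase reporter under p53 response element control, stably carried by HCT-116 cells, reported pathway activation. Test compounds were applied for 16 hours at 37 C, and fluorescence was measured 2 hours after adding the B/G FRET substrate.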

[6] = qHTS assay for environmental chemicals that activate the Aryl hydrocarbon Receptor (AhR) signaling pathway (AID 651777); conditions: 1A2-DRE human hepatoma cells, luciferase, 24 h; activation: stronger effect = higher value; note: nearly all actives have a fitted effect of over 15% in size; note: potency is the fitted concentration of half-maximal effect; for activation: % of control where 0% means no effect
In short: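 Induction of CYP1A2 transcription through AhR is detected by luciferase in 1A2-DRE hepatoma cells. Compounds or DMSO act for 24 hr at 37 C before a 30 min One-Glo step at room temperature.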

[7] = molecular target: Peroxisome proliferator-activated receptor alpha (Homo sapiens) (UniProt Q07869); test: qHTS assay for small molecule agonists of the peroxisome proliferator-activated receptor alpha (PPARalpha) signaling pathway (AID 651778); conditions: PathHunter PPARalpha complementation, chemiluminescence, 6 h; max response: stronger effect = higher value; note: % of control where 0% means no effect
Sequence of Peroxisome proliferator-activated receptor alpha (Homo sapiens) (Q07869 whole entry, looked up): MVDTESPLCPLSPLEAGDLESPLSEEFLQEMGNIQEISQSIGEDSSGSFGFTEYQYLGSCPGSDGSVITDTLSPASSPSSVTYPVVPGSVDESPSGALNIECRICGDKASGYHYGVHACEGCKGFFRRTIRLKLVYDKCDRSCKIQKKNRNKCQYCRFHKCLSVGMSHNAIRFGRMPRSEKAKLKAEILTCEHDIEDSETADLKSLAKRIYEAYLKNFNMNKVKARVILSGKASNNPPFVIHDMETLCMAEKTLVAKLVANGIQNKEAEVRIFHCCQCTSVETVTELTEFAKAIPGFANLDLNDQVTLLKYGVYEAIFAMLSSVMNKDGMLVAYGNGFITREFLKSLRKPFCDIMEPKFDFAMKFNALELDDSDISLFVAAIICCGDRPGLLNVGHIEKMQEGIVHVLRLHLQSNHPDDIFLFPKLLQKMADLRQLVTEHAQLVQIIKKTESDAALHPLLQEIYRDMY
In short: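 Chemiluminescence from complemented enzyme reported PPARalpha activation in cells after 6 hr of compound treatment at 37 C. The detection reagent was incubated for 60 min at room temperature, and compounds were scored as agonists.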

[8] = qHTS assay for cell viability of the p53RE-bla HCT-116 cell line (AID 743292); note: nearly all actives have a fitted effect of over 55% in size; note: potency is the fitted concentration of half-maximal effect
In short: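 In this qHTS counter-screen, metabolically competent p53RE-bla HCT-116 cells were counted via their ATP content. Compounds were applied for 16 h at 37 C and luciferase-coupled luminescence was measured.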

[9] = qHTS assay for small molecule activators of the human pregnane X receptor (PXR) signaling pathway (AID 720659; call rule not given here; note: 0% is about no effect)
[10] = qHTS assay for small molecule antagonists of peroxisome proliferator-activated receptor delta signaling (AID 588535); conditions: HEK293T PPARd-UAS-bla, beta-lactamase FRET ratio, 18 h; 460 nm channel;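 note: cells co-treated with a PPAR-delta agonist as stimulator during compound exposure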
In short: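 Antagonist-mode qHTS using GeneBLAzer PPAR-delta-UAS-bla HEK293T cells; compound exposure 18 hrs at 37 C over a titration. Ratiometric CCF4 fluorescence at 460/530 nm; concentration-response points fitted to the Hill equation.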

[11] = qHTS assay for small molecule agonists of retinoid X receptor alpha signaling (AID 588544; calls by dose curve;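 for activation: 0% = DMSO basal wells and 100% = reference agonist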); conditions: HEK293T RXRa-UAS-bla, beta-lactamase reporter, 18 h; 530 nm emission
[12] = molecular target: Retinoic acid receptor RXR-alpha (Homo sapiens) (UniProt P19793); test: as above
Sequence of Retinoic acid receptor RXR-alpha (Homo sapiens) (P19793 whole entry, looked up): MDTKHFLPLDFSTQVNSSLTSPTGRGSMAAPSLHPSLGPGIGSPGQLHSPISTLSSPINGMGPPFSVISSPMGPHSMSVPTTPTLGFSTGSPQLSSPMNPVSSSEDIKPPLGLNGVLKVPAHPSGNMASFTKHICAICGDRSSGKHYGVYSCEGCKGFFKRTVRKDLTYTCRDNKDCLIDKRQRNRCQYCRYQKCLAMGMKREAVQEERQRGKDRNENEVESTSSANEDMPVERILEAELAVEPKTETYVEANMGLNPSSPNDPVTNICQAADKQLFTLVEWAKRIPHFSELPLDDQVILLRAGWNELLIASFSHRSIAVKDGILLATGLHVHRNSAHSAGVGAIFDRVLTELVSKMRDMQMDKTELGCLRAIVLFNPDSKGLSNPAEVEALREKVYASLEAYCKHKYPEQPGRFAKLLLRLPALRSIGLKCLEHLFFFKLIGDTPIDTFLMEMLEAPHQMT

[13] = qHTS assay for small molecule antagonists of retinoid X receptor alpha signaling (AID 588546; active = well fitted inhibition curve with a large enough effect in the signal ratio, with a control signal flat, not every such curve was filed as active; the % refers to the signal ratio;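 note: cells stimulated with 9-cis-retinoic acid as agonist; % is set by controls: 0 for no effect and ±100 for the full control effect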); conditions: HEK293T RXRa-UAS-bla, beta-lactamase ratio, antagonist mode; measured here: W530 green channel, cytotoxicity proxy
In short: (§1)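 Beta-lactamase reporter inhibition, read as CCF4 fluorescence ratio (ex 405, em 460/530 nm) after 2 h at RT. HEK293T UAS-bla cells, 2500/well, were stimulated with 9-cis-RA at 500 or 100 nM final alongside test compound for 18 h at 37 C.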

[14] = molecular target: Retinoic acid receptor RXR-alpha (Homo sapiens) (UniProt P19793); test: as above; conditions: HEK293T RXRa-UAS-bla, beta-lactamase ratio, antagonist mode
In short: as §1

[15] = qHTS assay for small molecule agonists of the antioxidant response element (ARE) signaling pathway measured by Nrf2-dependant transcriptional activity (AID 720636; active = well fitted curve in the direction sought with a large enough effect in the repeat runs; an effect the other way counts as inactive or inconclusive;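 note: HepG2 cells with an ARE-driven luciferase reporter; % of control where 0% means no effect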)
In short: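 We exposed ARE-luc HepG2 cells, seeded in assay medium with 1% dialyzed FBS and allowed 6 hr to adhere, to test compounds overnight (16 hr, 37 C) before measuring luciferase with ONE-Glo.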

[16] = qHTS assay for small molecule agonists of the antioxidant response element (ARE) signaling pathway measured by Nrf2-dependant transcriptional activity - cell viability counter screen (AID 720653; active = well fitted curve in the direction sought with a large enough effect in the repeat runs; an effect the other way counts as inactive or inconclusive; note: % is set by controls: 0 for no effect and ±100 for the full control effect); conditions: ARE-bla HepG2 viability, CellTiter-Glo ATP luminescence, 16 h; max response: stronger effect = lower value
In short: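 Cytotoxicity counter screen: intracellular ATP quantified by CellTiter-Glo luminescence in the same ARE-bla HepG2 plates, after 16 h compound exposure and a 2 h beta-lactamase substrate step.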

[17] = qHTS assay for cell viability of HEK293 cells (AID 743288); conditions: ATP luminescence (CellTiter-Glo), 18 h; max response: stronger effect = lower value; note: % is set by controls: 0 for no effect and ±100 for the full control effect; nearly all actives have a fitted effect of over 50% in size
In short: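 Quantitative high-throughput screen: compounds were pinned onto parental HEK293 cells (2,000 per well) after a minimum 5 h settling at 37 C, incubated 18 h at 37 C, and intracellular ATP measured by luciferase luminescence.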

[18] = molecular target: Glucocorticoid receptor (Homo sapiens) (UniProt P04150); test: qHTS assay for small molecule agonists of glucocorticoid receptor signaling (AID 588532; active = well fitted curve in the direction sought with a large enough effect in the signal ratio, with a control signal flat; the % refers to the signal ratio;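 note: 100% = dexamethasone at 0.1 µM and 0% = DMSO only wells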); conditions: HeLa MMTV-bla, beta-lactamase ratio, agonist, 18 h; stronger effect = higher value; percent of dexamethasone control, DMSO zero
Sequence of Glucocorticoid receptor (Homo sapiens) (P04150 whole entry, looked up): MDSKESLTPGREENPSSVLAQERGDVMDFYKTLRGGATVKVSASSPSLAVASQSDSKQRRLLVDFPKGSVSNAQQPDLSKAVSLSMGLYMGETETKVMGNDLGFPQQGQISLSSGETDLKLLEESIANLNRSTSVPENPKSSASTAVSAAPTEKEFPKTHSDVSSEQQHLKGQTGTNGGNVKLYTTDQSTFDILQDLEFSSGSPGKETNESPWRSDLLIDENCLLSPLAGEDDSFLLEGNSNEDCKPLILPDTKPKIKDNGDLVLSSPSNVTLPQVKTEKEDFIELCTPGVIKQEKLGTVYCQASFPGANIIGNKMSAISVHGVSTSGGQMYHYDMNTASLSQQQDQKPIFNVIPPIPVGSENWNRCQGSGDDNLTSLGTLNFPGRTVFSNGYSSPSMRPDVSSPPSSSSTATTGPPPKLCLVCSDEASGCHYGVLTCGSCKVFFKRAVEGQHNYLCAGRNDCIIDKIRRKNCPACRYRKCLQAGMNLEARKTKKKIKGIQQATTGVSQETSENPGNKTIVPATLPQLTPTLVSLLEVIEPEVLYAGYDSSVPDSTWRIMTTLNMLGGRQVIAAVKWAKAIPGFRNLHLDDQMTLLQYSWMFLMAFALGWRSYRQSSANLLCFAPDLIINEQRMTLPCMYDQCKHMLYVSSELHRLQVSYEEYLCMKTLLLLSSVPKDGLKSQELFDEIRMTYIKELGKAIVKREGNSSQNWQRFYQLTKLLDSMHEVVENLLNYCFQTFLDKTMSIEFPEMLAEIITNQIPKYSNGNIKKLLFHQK
In short: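 Agonist-mode qHTS: GRE-driven beta-lactamase in HeLa cells exposed 18 h to titrated compounds (up to 92 uM), then CCF4 ratio read after 2 h at RT; Hill-fitted EC50, efficacy relative to 0.1 uM dexamethasone.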

[19] = molecular target: Glucocorticoid receptor (Homo sapiens) (UniProt P04150); test: qHTS assay for small molecule antagonists of glucocorticoid receptor signaling (AID 588533; active = well fitted inhibition curve with a large enough effect in the signal ratio, with a control signal flat, not every such curve was filed as active; the % refers to the signal ratio;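 note: cells stimulated with 2 nM dexamethasone as agonist; % is set by controls: 0 for no effect and ±100 for the full control effect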)
In short: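 Antagonist-mode qHTS: compound titrations added to GRE-bla HeLa cells, then dexamethasone 2 nM final; 18 h, 37 C. CCF4 FRET fluorescence normalized to dexamethasone and DMSO; IC50 from Hill fit.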

[20] = molecular target: Nuclear receptor subfamily 1 group I member 2 (Rattus norvegicus) (UniProt Q9R1A7); test: qHTS assay for small molecule activators of the rat pregnane X receptor (rPXR) signaling pathway (AID 651751; call rule not given here; note: 0% is about no effect); conditions: rPXR reporter cells, luciferase (One-Glo), 24 h
Sequence of Nuclear receptor subfamily 1 group I member 2 (Rattus norvegicus) (Q9R1A7 whole entry, looked up): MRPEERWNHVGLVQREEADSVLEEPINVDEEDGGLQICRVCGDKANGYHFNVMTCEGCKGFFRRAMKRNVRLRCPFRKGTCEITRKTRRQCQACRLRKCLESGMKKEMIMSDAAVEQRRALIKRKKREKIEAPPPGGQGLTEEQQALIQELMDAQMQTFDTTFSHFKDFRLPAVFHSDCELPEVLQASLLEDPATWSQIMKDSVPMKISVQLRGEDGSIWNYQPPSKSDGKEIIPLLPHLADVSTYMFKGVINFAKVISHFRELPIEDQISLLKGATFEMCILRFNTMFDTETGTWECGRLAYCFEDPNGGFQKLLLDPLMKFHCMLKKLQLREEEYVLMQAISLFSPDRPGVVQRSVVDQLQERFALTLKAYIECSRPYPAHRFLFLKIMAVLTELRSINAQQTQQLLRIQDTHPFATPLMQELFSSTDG

O=C(Nc1ccccc1)c1cc(Cl)ccc1O
inactive: Potency [1] | outcome [2] | Potency [3] | max response [7] 0.537% | outcome [9]
active: Potency [4] 5.45 µM | Potency [5] 10 µM | Potency [6] 15.8 µM | Potency [8] 35.5 µM

OCCOCCOCCOCCOCCO
inactive: Potency [1] | outcome [2] | Potency [12] | Potency [3] | max response [14] 0.858% | Potency [4] | activation [5] 2.86% | max response [7] -1.15% | Potency [15] | max response [16] -9.49% | max response [17] -4.24% | Potency [8]
-16.8%: max response [10]
-8.78%: max response [13]
5.49%: max response [11]

CCCCC(CC)COC(=O)CS (stereo unspecified)
inactive: activation [18] 8.21% | Potency [19] | outcome [2] | Potency [12] | Potency [3] | max response [14] 2.49% | activation [5] -0.039% | max response [7] -1.44% | Potency [15] | max response [16] 1.32% | max response [17] -2.56% | Potency [8] | max response [20] 0.0458% | outcome [9]
-9.7%: max response [11]
-9.5%: max response [13]

CN(C)c1ccc(C(c2ccccc2)c2ccc(N(C)C)cc2)cc1
inactive: outcome [2] | activation [5] -0.413% | activation [6] 1.41% | max response [7] -1.55% | Potency [15] | max response [16] -16.8% | max response [17] -22.1% | Potency [8] | max response [20] 5.9%

c1cc2ccc3ccc4ccc5cccc6c(c1)c2c3c4c56
inactive: activation [6] 6.27% | max response [7] -2.73% | Potency [15] | max response [16] -17.1% | max response [17] -3.62% | Potency [8] | max response [20] 0.241%
active: Potency [3] 25.1 µM | Potency [4] 21.7 µM | Potency [5] 35.5 µM

Cc1ccc(Cl)cc1Cl
-6.55%: max response [13]
inactive: activation [18] -2.65% | Potency [19] | Potency [1] | outcome [2] | Potency [3] | max response [14] -30.4% | Potency [4] | activation [5] 1.63% | activation [6] 1.78% | max response [7] -0.243% | Potency [15] | max response [16] 7.57% | max response [17] -8.46% | Potency [8] | max response [20] 1.69% | outcome [9]
